Measured values published in the supplement of paper PMC10849652.
About 8,800 targets were measured; listed, in parts, are those with a hit and a random draw of the rest. About 0.5% of all pairs of compound and target were hits. Unmarked numbers belong to inactive results.

Key:
Assay in all cases: log2 fold change, soluble protein after heating vs DMSO (PISA); higher = thermal stabilisation; K562 lysate, 10 uM; active = over 0.2 and 3.5 SD of the protein, either way, in both replicates (recomputed)
[1] = compound: CN1CC[C@H](c2c(O)cc(O)c3c(=O)cc(-c4ccccc4Cl)oc23)[C@H](O)C1 [alvocidib]
Method in brief: (§1)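 Pellets of K562 cells were dounce-homogenised in PBS pH 7.4 with 1 mM MgCl2, and the crude extract was held at 1 mg/mL protein for a 30 min treatment with 10 μM compound. Aliquots were heated for 3 min over 48°C-58°C and pooled before NP-40 was added to 0.5% at 4°C. The supernatant from 21,000xg for 90 min was quantified by TMTpro 16plex LC-MS/MS with channel sums equalised. Values are reported from duplicates as log-two fold change in thermal stability relative to solvent controls.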

[2] = compound: CN1CCc2c(c3ccccc3n2Cc2ccc(C(=O)NO)cc2)C1 [Tubastatin A]
Method in brief: as §1

[3] = compound: CNC(=O)C1=CC=CC=C1NC2=NC(=NC=C2Cl)NC3=C(C=C(C=C3)N4CCOCC4)OC
Method in brief: as §1

[4] = compound: CNC(=O)c1ccc(Nc2ncc(C(F)(F)F)c(NCc3nccnc3N(C)S(C)(=O)=O)n2)cc1 [defactinib]
Method in brief: as §1

[5] = compound: CNc1nc(-c2ccc3c(N)n[nH]c3c2)cc(N2C[C@@H](C(=O)NC3CCCCC3)CC[C@H]2C)n1
Method in brief: as §1

[6] = compound: COC(=O)N[C@@H](C)CNc1nccc(-c2cn(C(C)C)nc2-c2cc(Cl)cc(NS(C)(=O)=O)c2F)n1 [encorafenib]
Method in brief: as §1

[7] = compound: COC(=O)[C@H](CCSC)NC(=O)C1=C(C=C(C=C1)NC[C@H](CS)N)C2=CC=CC=C2
Method in brief: as §1

[8] = compound: COc1cc(Nc2ncc3c(n2)-c2ccc(Cl)cc2C(c2c(F)cccc2OC)=NC3)ccc1C(=O)O [alisertib]
Method in brief: as §1

[9] = compound: COc1cc2nc(-c3cc(F)ccc3O)nc(N[C@@H]3CNC[C@H]3C(C)(C)O)c2cc1OC
Method in brief: as §1

[10] = compound: COc1cc2ncnc(Nc3ccc(F)c(Cl)c3)c2cc1OCCCN1CCOCC1 [gefitinib]
Method in brief: as §1

Chain of UniProt Q13042 (Q13042 whole entry, looked up): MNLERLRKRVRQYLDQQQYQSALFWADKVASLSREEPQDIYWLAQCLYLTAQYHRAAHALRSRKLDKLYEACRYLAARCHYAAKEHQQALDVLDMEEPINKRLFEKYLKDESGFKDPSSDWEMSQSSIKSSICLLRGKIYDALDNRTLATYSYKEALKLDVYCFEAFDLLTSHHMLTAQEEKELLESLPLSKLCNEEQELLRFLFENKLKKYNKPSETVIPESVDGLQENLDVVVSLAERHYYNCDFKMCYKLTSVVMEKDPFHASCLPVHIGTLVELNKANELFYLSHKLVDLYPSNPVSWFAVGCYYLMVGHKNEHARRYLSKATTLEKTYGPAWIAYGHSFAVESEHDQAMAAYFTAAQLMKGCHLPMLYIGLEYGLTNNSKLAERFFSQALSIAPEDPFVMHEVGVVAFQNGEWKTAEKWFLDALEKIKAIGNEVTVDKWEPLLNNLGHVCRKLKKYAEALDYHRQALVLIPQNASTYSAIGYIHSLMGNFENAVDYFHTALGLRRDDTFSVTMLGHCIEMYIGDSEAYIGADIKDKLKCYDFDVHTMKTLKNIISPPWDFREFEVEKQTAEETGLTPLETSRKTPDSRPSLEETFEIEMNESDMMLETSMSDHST
Chain of UniProt Q8NBU5 (Q8NBU5 whole entry, looked up): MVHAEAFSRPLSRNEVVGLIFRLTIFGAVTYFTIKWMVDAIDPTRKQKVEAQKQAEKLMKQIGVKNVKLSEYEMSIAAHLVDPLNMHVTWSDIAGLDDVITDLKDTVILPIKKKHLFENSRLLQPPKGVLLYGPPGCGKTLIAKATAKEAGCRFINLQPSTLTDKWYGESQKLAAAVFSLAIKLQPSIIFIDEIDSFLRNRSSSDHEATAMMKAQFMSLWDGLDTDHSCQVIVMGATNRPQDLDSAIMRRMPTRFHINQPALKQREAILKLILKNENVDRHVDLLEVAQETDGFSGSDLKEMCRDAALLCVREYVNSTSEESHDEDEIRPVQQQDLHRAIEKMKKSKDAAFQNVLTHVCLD
Chain of UniProt O75794 (O75794 whole entry, looked up): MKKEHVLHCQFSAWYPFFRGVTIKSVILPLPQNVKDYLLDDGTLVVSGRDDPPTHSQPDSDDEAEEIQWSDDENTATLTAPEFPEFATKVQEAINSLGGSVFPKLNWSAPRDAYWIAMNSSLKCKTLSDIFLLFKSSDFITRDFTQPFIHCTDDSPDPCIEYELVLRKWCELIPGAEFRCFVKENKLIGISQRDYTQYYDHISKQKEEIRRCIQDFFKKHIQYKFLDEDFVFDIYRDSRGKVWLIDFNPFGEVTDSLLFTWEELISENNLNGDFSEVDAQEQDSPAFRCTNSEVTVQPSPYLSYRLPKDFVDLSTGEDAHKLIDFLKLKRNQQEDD
Chain of UniProt P33681 (P33681 whole entry, looked up): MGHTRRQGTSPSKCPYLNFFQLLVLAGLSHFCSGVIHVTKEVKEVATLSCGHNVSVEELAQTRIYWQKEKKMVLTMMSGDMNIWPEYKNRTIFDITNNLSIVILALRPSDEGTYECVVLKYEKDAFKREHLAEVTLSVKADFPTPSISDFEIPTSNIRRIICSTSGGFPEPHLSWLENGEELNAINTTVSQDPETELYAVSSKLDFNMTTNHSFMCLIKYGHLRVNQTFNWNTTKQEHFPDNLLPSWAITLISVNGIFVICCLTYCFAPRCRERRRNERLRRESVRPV
Chain of UniProt Q96B23 (Q96B23 whole entry, looked up): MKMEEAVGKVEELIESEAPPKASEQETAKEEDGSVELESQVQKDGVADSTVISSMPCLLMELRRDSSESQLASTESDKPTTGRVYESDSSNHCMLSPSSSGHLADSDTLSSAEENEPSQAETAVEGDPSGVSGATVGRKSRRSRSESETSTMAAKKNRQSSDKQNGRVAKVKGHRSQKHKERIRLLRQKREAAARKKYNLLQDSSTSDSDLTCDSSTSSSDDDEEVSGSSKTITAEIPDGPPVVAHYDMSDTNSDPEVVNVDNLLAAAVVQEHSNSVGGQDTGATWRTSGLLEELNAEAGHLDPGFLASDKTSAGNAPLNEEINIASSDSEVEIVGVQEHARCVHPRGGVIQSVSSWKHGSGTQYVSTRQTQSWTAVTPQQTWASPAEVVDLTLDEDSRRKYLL
Chain of UniProt Q8ND76 (Q8ND76 whole entry, looked up): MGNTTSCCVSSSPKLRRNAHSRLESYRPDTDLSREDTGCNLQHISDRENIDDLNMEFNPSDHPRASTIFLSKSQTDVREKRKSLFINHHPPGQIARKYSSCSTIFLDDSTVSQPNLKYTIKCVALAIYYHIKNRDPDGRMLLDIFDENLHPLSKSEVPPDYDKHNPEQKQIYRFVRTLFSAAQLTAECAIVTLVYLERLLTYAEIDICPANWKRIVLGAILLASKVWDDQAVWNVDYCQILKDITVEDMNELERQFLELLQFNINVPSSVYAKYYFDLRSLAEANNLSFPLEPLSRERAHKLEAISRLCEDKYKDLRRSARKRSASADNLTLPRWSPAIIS
Chain of UniProt P55211 (P55211 whole entry, looked up): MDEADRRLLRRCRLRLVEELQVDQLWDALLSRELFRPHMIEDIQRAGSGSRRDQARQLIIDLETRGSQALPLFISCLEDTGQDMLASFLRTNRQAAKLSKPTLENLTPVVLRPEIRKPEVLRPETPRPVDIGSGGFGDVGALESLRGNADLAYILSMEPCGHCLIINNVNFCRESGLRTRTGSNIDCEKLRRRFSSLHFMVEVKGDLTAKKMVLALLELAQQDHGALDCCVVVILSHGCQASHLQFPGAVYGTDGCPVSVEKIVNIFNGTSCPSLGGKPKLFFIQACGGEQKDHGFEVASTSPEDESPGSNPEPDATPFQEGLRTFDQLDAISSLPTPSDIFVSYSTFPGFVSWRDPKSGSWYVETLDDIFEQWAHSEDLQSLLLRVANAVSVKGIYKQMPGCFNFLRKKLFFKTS
Chain of UniProt O14965 (O14965 whole entry, looked up): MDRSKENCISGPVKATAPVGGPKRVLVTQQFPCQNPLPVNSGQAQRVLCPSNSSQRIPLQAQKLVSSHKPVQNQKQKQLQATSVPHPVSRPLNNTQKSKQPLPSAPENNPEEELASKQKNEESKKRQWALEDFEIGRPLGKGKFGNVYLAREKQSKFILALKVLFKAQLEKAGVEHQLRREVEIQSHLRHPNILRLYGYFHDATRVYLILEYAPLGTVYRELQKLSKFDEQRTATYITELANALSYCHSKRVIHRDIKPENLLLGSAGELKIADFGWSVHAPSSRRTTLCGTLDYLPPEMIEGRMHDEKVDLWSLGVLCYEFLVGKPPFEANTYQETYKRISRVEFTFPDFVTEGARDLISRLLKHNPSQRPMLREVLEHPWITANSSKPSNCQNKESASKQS
Chain of UniProt Q8N4Q1 (Q8N4Q1 whole entry, looked up): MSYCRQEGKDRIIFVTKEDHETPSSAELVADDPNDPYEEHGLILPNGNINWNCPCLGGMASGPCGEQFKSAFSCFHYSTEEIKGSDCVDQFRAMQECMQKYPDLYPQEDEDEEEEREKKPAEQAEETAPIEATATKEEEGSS
Chain of UniProt Q9Y4P1 (Q9Y4P1 whole entry, looked up): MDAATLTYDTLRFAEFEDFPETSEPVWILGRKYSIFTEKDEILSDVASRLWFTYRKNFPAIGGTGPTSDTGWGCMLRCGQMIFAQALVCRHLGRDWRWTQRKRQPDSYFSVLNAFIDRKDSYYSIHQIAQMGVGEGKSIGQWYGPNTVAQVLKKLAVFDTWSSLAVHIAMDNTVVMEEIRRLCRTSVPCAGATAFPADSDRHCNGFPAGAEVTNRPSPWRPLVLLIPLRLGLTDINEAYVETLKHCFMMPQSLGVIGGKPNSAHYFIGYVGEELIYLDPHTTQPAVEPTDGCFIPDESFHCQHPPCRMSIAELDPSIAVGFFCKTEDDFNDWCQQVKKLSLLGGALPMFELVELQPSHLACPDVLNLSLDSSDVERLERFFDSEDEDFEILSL
Chain of UniProt P83916 (P83916 whole entry, looked up): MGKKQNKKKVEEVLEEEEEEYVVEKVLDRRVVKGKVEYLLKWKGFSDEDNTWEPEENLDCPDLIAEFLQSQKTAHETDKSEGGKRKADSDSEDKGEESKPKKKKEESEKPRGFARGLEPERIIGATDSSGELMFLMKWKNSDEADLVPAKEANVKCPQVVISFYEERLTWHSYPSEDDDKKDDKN
Chain of UniProt P56945 (P56945 whole entry, looked up): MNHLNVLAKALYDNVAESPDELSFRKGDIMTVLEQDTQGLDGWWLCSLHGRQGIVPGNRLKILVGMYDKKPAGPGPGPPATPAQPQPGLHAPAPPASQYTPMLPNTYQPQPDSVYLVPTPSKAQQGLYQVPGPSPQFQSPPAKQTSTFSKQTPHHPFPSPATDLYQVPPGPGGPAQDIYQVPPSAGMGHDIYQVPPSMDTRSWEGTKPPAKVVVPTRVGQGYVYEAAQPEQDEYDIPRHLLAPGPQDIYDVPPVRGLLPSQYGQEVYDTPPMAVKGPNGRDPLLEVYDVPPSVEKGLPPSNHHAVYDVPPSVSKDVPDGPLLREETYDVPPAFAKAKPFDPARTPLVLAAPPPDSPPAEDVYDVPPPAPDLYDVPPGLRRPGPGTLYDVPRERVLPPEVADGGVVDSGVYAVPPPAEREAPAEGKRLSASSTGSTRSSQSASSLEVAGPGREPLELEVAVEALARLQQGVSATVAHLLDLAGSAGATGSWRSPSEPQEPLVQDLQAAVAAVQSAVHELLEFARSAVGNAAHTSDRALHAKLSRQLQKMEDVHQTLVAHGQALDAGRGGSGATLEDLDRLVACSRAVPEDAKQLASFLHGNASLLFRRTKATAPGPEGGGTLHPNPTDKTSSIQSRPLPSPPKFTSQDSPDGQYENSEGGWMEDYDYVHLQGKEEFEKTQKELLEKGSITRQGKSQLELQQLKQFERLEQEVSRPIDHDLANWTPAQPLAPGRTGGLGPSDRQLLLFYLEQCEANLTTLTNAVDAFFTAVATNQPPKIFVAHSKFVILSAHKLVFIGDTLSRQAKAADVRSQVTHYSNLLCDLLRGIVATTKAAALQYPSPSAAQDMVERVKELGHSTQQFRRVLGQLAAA
Chain of UniProt Q8TCD1 (Q8TCD1 whole entry, looked up): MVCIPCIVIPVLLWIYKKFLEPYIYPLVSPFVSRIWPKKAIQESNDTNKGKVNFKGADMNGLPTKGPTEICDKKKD

| Target | log2 fold change [1] | log2 fold change [2] | log2 fold change [3] | log2 fold change [4] | log2 fold change [5] | log2 fold change [6] | log2 fold change [7] | log2 fold change [8] | log2 fold change [9] | log2 fold change [10] |
| --- | --- | --- | --- | --- | --- | --- | --- | --- | --- | --- |
| ATAD1 (UniProt Q8NBU5) | -0.047 | -0.016 | 0.045 | -0.054 | 0.006 | -0.049 | -0.042 | -0.119 | 0.039 | 0.22 |
| CEBPZOS (UniProt A8MTT3) | -0.063 | -0.124 | 0.015 | 0.075 | -0.055 | 0.064 | 0.046 | -0.064 | -0.099 | 0.006 |
| ATG4B (UniProt Q9Y4P1) | 0.052 | -0.129 | 0.025 | 0 | -0.025 | 0 | -0.018 | 0.053 | 0.02 | -0.071 |
| CBX1 (UniProt P83916) | 0.078 | 0.011 | 0.011 | -0.001 | 0.025 | 0.01 | -0.055 | 0.012 | -0.025 | 0.059 |
| CANX isoform 2 (UniProt P27824) | -0.024 | 0.05 | -0.006 | 0.002 | -0.003 | 0.027 | -0.015 | -0.008 | 0.023 | 0.008 |
| ATR (UniProt Q13535) | -0.134 | -0.067 | 0.029 | -0.07 | -0.001 | 0.045 | -0.193 | 0.115 | 0.077 | 0.052 |
| BTAF1 (UniProt O14981) | -0.001 | -0.106 | 0.021 | -0.013 | 0 | 0.021 | 0.008 | 0.018 | -0.008 | 0.009 |
| CASC4 (UniProt Q6P4E1) | -0.03 | 0.054 | 0.011 | -0.064 | -0.044 | 0.128 | -0.012 | 0.035 | -0.004 | 0.086 |
| CFDP1 (UniProt Q9UEE9) | -0.104 | 0.057 | 0.042 | -0.01 | -0.051 | 0.005 | -0.021 | -0.013 | 0.015 | -0.005 |
| CDC16 (UniProt Q13042) | 0.012 | -0.1 | 0.002 | -0.024 | -0.097 | 0.032 | -0.133 | -0.008 | -0.037 | 0.017 |
| CEPT1 (UniProt Q9Y6K0) | -0.012 | 0.055 | -0.024 | 0 | -0.051 | 0.019 | -0.025 | 0.054 | -0.123 | -0.036 |
| CDC45 isoform 3 (UniProt O75419) | 0.031 | -0.138 | 0.031 | 0.028 | -0.017 | 0.001 | 0.019 | 0.023 | 0.009 | -0.034 |
| AURKA (UniProt O14965) | -0.006 | 0.03 | 0.586 | 0.425 | 0.094 | -0.068 | 0.002 | 0.436 | -0.023 | -0.101 |
| C18orf32 (UniProt Q8TCD1) | 0.049 | 0.035 | 0.084 | 0.144 | 0 | 0.168 | -0.316 | 0.043 | -0.019 | -0.249 |
| CCNY (UniProt Q8ND76) | 0.001 | -0.139 | -0.015 | 0.011 | 0.04 | 0.023 | -0.085 | 0.037 | 0.008 | -0.091 |
| CDS2 (UniProt O95674) | -0.037 | 0.116 | -0.036 | 0.04 | -0.021 | 0.027 | 0.007 | 0.012 | 0.033 | 0 |
| ATP6V0A2 (UniProt Q9Y487) | -0.129 | 0.091 | 0.022 | 0.008 | 0.001 | 0.03 | -0.027 | 0.015 | 0.048 | 0.036 |

| Target | log2 fold change [1] | log2 fold change [2] | log2 fold change [3] | log2 fold change [4] | log2 fold change [5] | log2 fold change [6] | log2 fold change [7] | log2 fold change [8] | log2 fold change [9] | log2 fold change [10] |
| --- | --- | --- | --- | --- | --- | --- | --- | --- | --- | --- |
| BCAR1 isoform 6 (UniProt P56945) | 0.074 | -0.009 | 0.009 | -0.032 | 0.012 | 0.018 | 0.014 | 0.009 | 0.08 | 0.065 |
| ATP11A (UniProt P98196) | -0.002 | -0.047 | -0.021 | -0.017 | -0.022 | 0.028 | -0.065 | -0.083 | 0.01 | 0.031 |
| BTK isoform 2 (UniProt Q06187) | -0.037 | -0.113 | 0.307 (active) | 0.017 | -0.039 | -0.033 | 0.051 | -0.012 | -0.029 | -0.046 |
| ATM (UniProt Q13315) | -0.048 | 0.013 | 0.013 | 0.105 | -0.005 | -0.031 | 0.087 | -0.01 | 0.078 | 0.022 |
| BLM (UniProt P54132) | 0.082 | -0.07 | 0.071 | 0.031 | 0.001 | 0.043 | 0.018 | -0.025 | -0.006 | -0.054 |
| CHCHD4 isoform 2 (UniProt Q8N4Q1) | -0.145 | 0.026 | 0.027 | -0.044 | 0.045 | 0.062 | -0.039 | 0.024 | 0.016 | -0.015 |
| CDK1 (UniProt P06493) | 0.036 | -0.032 | -0.017 | -0.035 | -0.021 | 0.011 | 0.036 | 0.002 | 0.328 (active) | -0.03 |
| CD80 (UniProt P33681) | 0.071 | 0 | 0.014 | -0.085 | 0.11 | 0.016 | -0.082 | -0.345 | -0.011 | -0.001 |
| CDC123 (UniProt O75794) | 0.019 | -0.125 | 0.009 | 0.007 | -0.03 | 0.018 | 0.136 | -0.004 | -0.023 | -0.001 |
| CASP9 (UniProt P55211) | -0.01 | -0.043 | -0.021 | 0.039 | -0.014 | 0.023 | -0.077 | 0.014 | 0.017 | 0.052 |
| C15orf41 (UniProt Q9Y2V0) | -0.002 | -0.036 | 0.039 | -0.13 | 0.002 | 0.126 | -0.043 | 0.023 | 0.09 | 0.006 |
| C3 (UniProt P01024) | -0.027 | 0.051 | 0.041 | 0.01 | 0.008 | 0 | 0.054 | -0.031 | -0.005 | 0.05 |
| C18orf25 isoform 2 (UniProt Q96B23) | 0.1 | 0.106 | 0.1 | 0.072 | 0.043 | 0.033 | -0.084 | 0.058 | 0.031 | 0.034 |
| ATF7IP2 (UniProt Q5U623) | -0.197 | 0.071 | -0.065 | -0.072 | – | – | – | 0.003 | 0.064 | 0.044 |
| CACUL1 (UniProt Q86Y37) | 0.022 | -0.029 | -0.027 | 0.027 | -0.04 | -0.02 | -0.042 | – | 0.212 | – |
| CDKN1B (UniProt P46527) | 0.057 | 0.048 | 0.035 | 0.067 | -0.045 | 0.03 | -0.043 | – | 0.023 | – |
